Source: the supplement of paper PMC3545927
Some of the results follow. How many sequences the whole screen found active is unknown.

Target: furin, P09958
Test: furin cleavage Z-score vs untreated control; higher = more cleavage, active = 3.5 or more, inactive = 1 or less, 8 variable residues between constant flanks
Procedure, shortened: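 Furin cleavage was scored on 8-mer peptides joined to a cDNA oligonucleotide and bound to magnetic beads at the N-terminus. Digestion with purified furin (1:10 enzyme:substrate, 0.01 ml, 50 mM HEPES pH 7.5, CaCl2, NaCl) lasted 7.5, 15 or 30 min. Freed DNA was tagged with adapters by PCR, sequenced and counted; the cleavage Z-score is the lowess-adjusted log count versus furin-free reactions, scaled by median absolute deviation.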

Sequence of furin, P09958 (P09958 whole entry): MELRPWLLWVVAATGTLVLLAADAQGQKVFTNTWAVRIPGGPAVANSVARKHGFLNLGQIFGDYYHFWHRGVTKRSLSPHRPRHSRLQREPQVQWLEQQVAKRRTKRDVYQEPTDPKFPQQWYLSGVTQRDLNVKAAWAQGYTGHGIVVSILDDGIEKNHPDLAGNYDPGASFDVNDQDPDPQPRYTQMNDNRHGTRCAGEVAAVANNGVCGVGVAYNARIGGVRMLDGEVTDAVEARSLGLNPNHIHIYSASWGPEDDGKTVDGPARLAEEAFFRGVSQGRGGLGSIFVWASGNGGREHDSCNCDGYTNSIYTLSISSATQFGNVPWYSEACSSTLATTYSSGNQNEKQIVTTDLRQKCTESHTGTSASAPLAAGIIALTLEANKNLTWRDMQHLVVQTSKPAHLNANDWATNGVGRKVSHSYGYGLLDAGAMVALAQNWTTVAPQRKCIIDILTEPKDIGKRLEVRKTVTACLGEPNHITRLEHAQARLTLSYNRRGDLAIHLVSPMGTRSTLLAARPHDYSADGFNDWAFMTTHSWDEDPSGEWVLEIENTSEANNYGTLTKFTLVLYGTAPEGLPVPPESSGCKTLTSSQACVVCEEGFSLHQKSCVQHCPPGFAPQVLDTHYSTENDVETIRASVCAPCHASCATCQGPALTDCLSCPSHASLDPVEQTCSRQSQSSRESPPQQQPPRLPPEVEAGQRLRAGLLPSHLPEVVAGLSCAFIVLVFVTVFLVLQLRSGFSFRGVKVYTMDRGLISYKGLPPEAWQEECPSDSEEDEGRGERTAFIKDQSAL

B1: HC1043 (peptide)
chain: CAMWNFISGIAGNASASA
furin cleavage Z-score (7.5 min): -0.76 (inactive) | furin cleavage Z-score (15 min): -0.163 (inactive) | furin cleavage Z-score (30 min): 1.37

B2: HC427 (peptide)
chain: CADTDVFVLNAGNASASA
furin cleavage Z-score (7.5 min): -0.554 (inactive) | furin cleavage Z-score (15 min): -0.537 (inactive) | furin cleavage Z-score (30 min): -1.25 (inactive)

B3: HC1560 (peptide)
chain: CAKRVYYLTRAGNASASA
furin cleavage Z-score (7.5 min): 2.27 | furin cleavage Z-score (15 min): 0.852 (inactive) | furin cleavage Z-score (30 min): -0.874 (inactive)

B4: FS-2599 (peptide)
chain: CARRRRSSVFAGNASASA
furin cleavage Z-score (7.5 min): 6.51 (active) | furin cleavage Z-score (15 min): 7.07 (active) | furin cleavage Z-score (30 min): 8.27 (active)

B5: FS-2234 (peptide)
chain: CARRRRSILFAGNASASA
furin cleavage Z-score (7.5 min): 5.15 (active) | furin cleavage Z-score (15 min): 6.77 (active) | furin cleavage Z-score (30 min): 8.96 (active)

B6: FS-2795 (peptide)
chain: CARRRRSISRAGNASASA
furin cleavage Z-score (7.5 min): 6.77 (active) | furin cleavage Z-score (15 min): 7.84 (active) | furin cleavage Z-score (30 min): 8.25 (active)

B7: FS-2518 (peptide)
chain: CARRRRSSKRAGNASASA
furin cleavage Z-score (7.5 min): 4.4 (active) | furin cleavage Z-score (15 min): 5.93 (active) | furin cleavage Z-score (30 min): 5.04 (active)

B8: HC691 (peptide)
chain: CAIVSTAAQTAGNASASA
furin cleavage Z-score (7.5 min): -1.17 (inactive) | furin cleavage Z-score (15 min): -1.15 (inactive) | furin cleavage Z-score (30 min): -1.22 (inactive)

B9: HC96 (peptide)
chain: CAVVCTSMSYAGNASASA
furin cleavage Z-score (7.5 min): 1.17 | furin cleavage Z-score (15 min): -0.0848 (inactive) | furin cleavage Z-score (30 min): 0.455 (inactive)

B10: HC53 (peptide)
chain: CATTPESGSWAGNASASA
furin cleavage Z-score (7.5 min): -0.759 (inactive) | furin cleavage Z-score (15 min): -0.574 (inactive) | furin cleavage Z-score (30 min): -0.54 (inactive)

B11: HC2477 (peptide)
chain: CASTPCSAHLAGNASASA
furin cleavage Z-score (7.5 min): 0.591 (inactive) | furin cleavage Z-score (15 min): 0.749 (inactive) | furin cleavage Z-score (30 min): -1.42 (inactive)

B12: HC139 (peptide)
chain: CAEVVQSTWVAGNASASA
furin cleavage Z-score (7.5 min): -1.19 (inactive) | furin cleavage Z-score (15 min): -0.568 (inactive) | furin cleavage Z-score (30 min): -0.254 (inactive)

B13: HC509 (peptide)
chain: CAVDVQYLYGAGNASASA
furin cleavage Z-score (7.5 min): -0.528 (inactive) | furin cleavage Z-score (15 min): 0.269 (inactive) | furin cleavage Z-score (30 min): 0.219 (inactive)

B14: HC601 (peptide)
chain: CAHPTLVFDIAGNASASA
furin cleavage Z-score (7.5 min): -0.391 (inactive) | furin cleavage Z-score (15 min): -1.13 (inactive) | furin cleavage Z-score (30 min): -0.764 (inactive)

B15: FS-3066 (peptide)
chain: CARRRRSIQNAGNASASA
furin cleavage Z-score (7.5 min): 7.74 (active) | furin cleavage Z-score (15 min): 10.2 (active) | furin cleavage Z-score (30 min): 7.21 (active)

B16: HC1290 (peptide)
chain: CALVAEEDERAGNASASA
furin cleavage Z-score (7.5 min): -0.68 (inactive) | furin cleavage Z-score (15 min): -1.05 (inactive) | furin cleavage Z-score (30 min): -0.546 (inactive)

B17: HC915 (peptide)
chain: CASGMFDSSVAGNASASA
furin cleavage Z-score (7.5 min): -1.55 (inactive) | furin cleavage Z-score (15 min): -0.578 (inactive) | furin cleavage Z-score (30 min): -0.341 (inactive)

B18: HC1796 (peptide)
chain: CAGEMEECSQAGNASASA
furin cleavage Z-score (7.5 min): -0.269 (inactive) | furin cleavage Z-score (15 min): 1.03 | furin cleavage Z-score (30 min): 0.391 (inactive)

B19: FS-765 (peptide)
chain: CAESIRMKRYAGNASASA
furin cleavage Z-score (7.5 min): 10.4 (active) | furin cleavage Z-score (15 min): 10.9 (active) | furin cleavage Z-score (30 min): 9.17 (active)

B20: FS-780 (peptide)
chain: CAGEMRKKRYAGNASASA
furin cleavage Z-score (7.5 min): 8.98 (active) | furin cleavage Z-score (15 min): 11.5 (active) | furin cleavage Z-score (30 min): 11.2 (active)

B21: FS-25 (peptide)
chain: CAESGRGKRYAGNASASA
furin cleavage Z-score (7.5 min): 2.19 | furin cleavage Z-score (15 min): 4.19 (active) | furin cleavage Z-score (30 min): 6.23 (active)

B22: HC2398 (peptide)
chain: CAEVPCHRTSAGNASASA
furin cleavage Z-score (7.5 min): 0.843 (inactive) | furin cleavage Z-score (15 min): -0.111 (inactive) | furin cleavage Z-score (30 min): 1.35

B23: FS-866 (peptide)
chain: CARYDRQKRRAGNASASA
furin cleavage Z-score (7.5 min): 5.33 (active) | furin cleavage Z-score (15 min): 8.92 (active) | furin cleavage Z-score (30 min): 8.14 (active)

B24: FS-558 (peptide)
chain: CAQRDRQKRRAGNASASA
furin cleavage Z-score (7.5 min): 8.63 (active) | furin cleavage Z-score (15 min): 9.96 (active) | furin cleavage Z-score (30 min): 8.51 (active)

B25: FS-898 (peptide)
chain: CAWRRRQKRRAGNASASA
furin cleavage Z-score (7.5 min): 11.1 (active) | furin cleavage Z-score (15 min): 12.6 (active) | furin cleavage Z-score (30 min): 10.1 (active)

B26: HC1084 (peptide)
chain: CAVLIDILAGAGNASASA
furin cleavage Z-score (7.5 min): -1.68 (inactive) | furin cleavage Z-score (15 min): -0.0246 (inactive) | furin cleavage Z-score (30 min): -1.35 (inactive)

B27: HC1599 (peptide)
chain: CALDLPPIIQAGNASASA
furin cleavage Z-score (7.5 min): 0.239 (inactive) | furin cleavage Z-score (15 min): -0.216 (inactive) | furin cleavage Z-score (30 min): -0.33 (inactive)

B28: HC1870 (peptide)
chain: CATTVCSGSWAGNASASA
furin cleavage Z-score (7.5 min): -0.934 (inactive) | furin cleavage Z-score (15 min): -0.656 (inactive) | furin cleavage Z-score (30 min): -0.569 (inactive)
